In PubChem BioAssay:
Calls of active or inactive are those of the source.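 Rule for the calls, unless noted: active = thallium flux through the channel raised or lowered by more than 3 SD from vehicle-only wells, actives on both sides; inactive = the rest.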

Assays:
F380Y = test: modulators of BK channel variants, profiling panel, selectivity assay, cell-based, U2OS BacMam, thallium flux, beta subunits (AID 1259406); conditions: at 30 µM;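 note: initial slope of Thallos dye fluorescence rise after thallium is added; log ratio against the mean of 0.3% DMSO vehicle wells on the same plate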
F380Y/beta1 = test: as above; conditions: at 30 µM
F380Y/beta2Delta = test: as above; conditions: at 30 µM
F380Y/beta4 = test: as above; conditions: at 30 µM
[1] = target: Calcium-activated potassium channel subunit alpha-1 (Homo sapiens) + Leucine-rich repeat-containing protein 26 (Homo sapiens) (UniProt Q12791+Q2I0M4); test: as above; conditions: F380Y/Slo1WT/gamma1, at 30 µM
Calcium-activated potassium channel subunit alpha-1 (Homo sapiens) + Leucine-rich repeat-containing protein 26 (Homo sapiens), sequence (Q2I0M4 whole entry, looked up, one chain of several): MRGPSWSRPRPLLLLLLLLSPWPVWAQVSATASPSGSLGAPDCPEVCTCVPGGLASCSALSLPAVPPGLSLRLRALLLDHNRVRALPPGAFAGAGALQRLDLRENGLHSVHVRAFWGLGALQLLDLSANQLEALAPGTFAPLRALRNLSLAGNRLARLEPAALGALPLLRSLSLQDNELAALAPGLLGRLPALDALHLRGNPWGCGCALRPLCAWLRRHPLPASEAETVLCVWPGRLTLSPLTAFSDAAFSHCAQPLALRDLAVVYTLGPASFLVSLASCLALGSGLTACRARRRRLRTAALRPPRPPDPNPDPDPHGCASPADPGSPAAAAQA

R275C = test: as above; conditions: at 30 µM
R275C/beta1 = test: as above; conditions: at 30 µM
R275C/beta2Delta = test: as above; conditions: at 30 µM
R275C/beta4 = test: as above; conditions: at 30 µM
R275C/Slo1WT/beta2 = test: as above; conditions: at 30 µM
[2] = antimalarial activity against Dd2 strain (AID 2302;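 active = growth inhibition above 50% at the single 2 µM test dose, taken to imply half-maximal potency below 2 µM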;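 note: 0% = DMSO untreated growth and 100% = chloroquine plus artemisinin killed control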); conditions: P. falciparum Dd2 in RBCs, LDH growth readout, 72 h; at 2 µM; hits give high values
[3] = HepG2 cytotoxicity, primary screen, cytotoxicity control for P. falciparum antimalarial project, cell-based, ATP luminescence (AID 2303;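 active = inhibition above 50%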;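 note: 0% = DMSO wells and 100% = digitonin-killed cells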); conditions: HepG2 viability, 24-48 h, at 10 µM, hits give high values
[4] = target: L-lactate dehydrogenase (Plasmodium falciparum (isolate CDC / Honduras)) (UniProt Q27743); test: PfLDH activity inhibition – cell lysate, 3D7 strain, counter-screen for P. falciparum growth inhibition project (AID 2304; call rule not given here;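 note: 0% = vehicle and 100% = reference inhibitor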); conditions: P. falciparum 3D7 crude extract, LDH APAD/NBT absorbance; at 2 µM; hits give high values
L-lactate dehydrogenase (Plasmodium falciparum (isolate CDC / Honduras)), sequence (Q27743 whole entry, looked up): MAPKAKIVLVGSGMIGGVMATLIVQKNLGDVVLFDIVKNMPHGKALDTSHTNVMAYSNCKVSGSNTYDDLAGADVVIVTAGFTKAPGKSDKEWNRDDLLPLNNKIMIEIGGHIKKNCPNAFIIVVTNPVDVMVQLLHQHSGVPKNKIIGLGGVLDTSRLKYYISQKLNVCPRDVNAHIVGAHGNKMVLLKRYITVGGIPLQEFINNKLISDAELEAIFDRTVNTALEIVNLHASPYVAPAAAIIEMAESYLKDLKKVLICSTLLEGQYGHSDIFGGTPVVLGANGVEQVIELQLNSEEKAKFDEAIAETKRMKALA

[5] = inhibition of 3D7 malaria parasite growth – strain 3D7 (AID 2306; call rule not given here;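 note: 0% = DMSO wells and 100% = chloroquine plus artemisinin control wells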); conditions: P. falciparum 3D7 erythrocytic growth, LDH absorbance, 72 h; at 2 µM; hits give high values
[6] = target: Protein kinase 7 (PK7), Plasmodium falciparum 3D7 (PF3D7_0213400) (UniProt Q7YTF7); test: inhibition of Plasmodium PK7 catalytic activity – biochemical, TCAMS antimalarial set, Kinase-Glo luminescence (AID 1159587; call rule not given here); conditions: recombinant PfPK7, Kinase-Glo ATP depletion luminescence
Protein kinase 7 (PK7), Plasmodium falciparum 3D7 (PF3D7_0213400), sequence (Q7YTF7 1-343): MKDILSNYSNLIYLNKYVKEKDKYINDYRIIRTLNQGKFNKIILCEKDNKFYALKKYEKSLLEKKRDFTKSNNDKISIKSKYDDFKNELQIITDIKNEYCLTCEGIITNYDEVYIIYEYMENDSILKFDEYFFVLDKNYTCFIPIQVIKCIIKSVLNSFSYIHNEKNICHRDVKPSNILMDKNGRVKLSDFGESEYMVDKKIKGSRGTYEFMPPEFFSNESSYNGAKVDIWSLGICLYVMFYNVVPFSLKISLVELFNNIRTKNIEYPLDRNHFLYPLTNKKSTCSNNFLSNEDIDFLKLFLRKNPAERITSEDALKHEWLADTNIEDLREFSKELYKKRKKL

CN(Cc1nnc(-c2ccc3ccccc3c2)o1)c1nnc(C(F)(F)F)s1
inactive: log fold change Tl+ flux (F380Y) 0.00202 | log fold change Tl+ flux (F380Y/beta1) 0.0221 | log fold change Tl+ flux (F380Y/beta2Delta) 0.0123 | log fold change Tl+ flux (F380Y/beta4) -0.0118 | log fold change Tl+ flux [1] -0.0041 | log fold change Tl+ flux (R275C) 4.3e-05 | log fold change Tl+ flux (R275C/beta1) -0.0299 | log fold change Tl+ flux (R275C/beta2Delta) -0.000282 | log fold change Tl+ flux (R275C/beta4) -0.0251 | log fold change Tl+ flux (R275C/Slo1WT/beta2) 0.0181

Cc1cc(Nc2ncc(C#N)c(Nc3ccccc3C(N)=O)n2)ccc1N1CCN(C)CC1
active: growth inhibition [2] 94% | inhibition [3] 99% | growth inhibition [5] 94%
inactive: inhibition [4] 0% | outcome [6]

O=C(Nc1c(S(=O)(=O)c2ccccc2)csc1Br)c1ccccc1Cl
inactive: log fold change Tl+ flux (F380Y) -0.0373 | log fold change Tl+ flux (F380Y/beta1) 0.0138 | log fold change Tl+ flux (F380Y/beta2Delta) -0.0509 | log fold change Tl+ flux (F380Y/beta4) 0.0338 | log fold change Tl+ flux [1] 0.0104 | log fold change Tl+ flux (R275C) -0.0217 | log fold change Tl+ flux (R275C/beta1) 0.0155 | log fold change Tl+ flux (R275C/beta2Delta) -0.0307 | log fold change Tl+ flux (R275C/beta4) 0.00756 | log fold change Tl+ flux (R275C/Slo1WT/beta2) 0.0177

CCOC(=O)CN(C=NC#N)c1ccc(OC)cc1
inactive: log fold change Tl+ flux (F380Y) -0.0235 | log fold change Tl+ flux (F380Y/beta1) 0.0113 | log fold change Tl+ flux (F380Y/beta2Delta) -0.0114 | log fold change Tl+ flux (F380Y/beta4) 0.0329 | log fold change Tl+ flux [1] 0.0663 | log fold change Tl+ flux (R275C) 0.0146 | log fold change Tl+ flux (R275C/beta1) -0.0574 | log fold change Tl+ flux (R275C/beta2Delta) -0.0152 | log fold change Tl+ flux (R275C/beta4) -0.00948 | log fold change Tl+ flux (R275C/Slo1WT/beta2) 0.0303

CN1CCN(c2ccc(Nc3ncc(C#N)c(Nc4ccccc4C(N)=O)n3)cc2)CC1
inactive: inhibition [3] 43% | inhibition [4] -1% | outcome [6]
active: growth inhibition [2] 93% | growth inhibition [5] 92%

CC(C)=CC(C)=NNc1c([N+](=O)[O-])cc(C(F)(F)F)cc1[N+](=O)[O-]
inactive: log fold change Tl+ flux (F380Y) 0.0422 | log fold change Tl+ flux (F380Y/beta1) 0.0383 | log fold change Tl+ flux (F380Y/beta2Delta) 0.0202 | log fold change Tl+ flux (F380Y/beta4) 0.0221 | log fold change Tl+ flux [1] -0.0328 | log fold change Tl+ flux (R275C) 0.043 | log fold change Tl+ flux (R275C/beta1) -0.0463 | log fold change Tl+ flux (R275C/beta2Delta) -0.0753 | log fold change Tl+ flux (R275C/beta4) -0.00952 | log fold change Tl+ flux (R275C/Slo1WT/beta2) 0.0191

CS(=O)(=O)Nc1ccc(N2CCN(c3ccc(C(F)(F)F)cn3)CC2)nc1
inactive: log fold change Tl+ flux (F380Y) 0.0216 | log fold change Tl+ flux (F380Y/beta1) 0.0253 | log fold change Tl+ flux (F380Y/beta2Delta) 0.0364 | log fold change Tl+ flux (F380Y/beta4) 0.0379 | log fold change Tl+ flux [1] 0.0373 | log fold change Tl+ flux (R275C) 0.0255 | log fold change Tl+ flux (R275C/beta1) 0.0101 | log fold change Tl+ flux (R275C/beta2Delta) 0.0279 | log fold change Tl+ flux (R275C/beta4) 0.0149 | log fold change Tl+ flux (R275C/Slo1WT/beta2) 0.0171

COCCCNC(=O)C(C#N)=CN(C)C
inactive: log fold change Tl+ flux (F380Y) -0.062 | log fold change Tl+ flux (F380Y/beta1) -0.0601 | log fold change Tl+ flux (F380Y/beta4) 0.0041 | log fold change Tl+ flux [1] -0.0197 | log fold change Tl+ flux (R275C) -0.0308 | log fold change Tl+ flux (R275C/beta1) -0.0584 | log fold change Tl+ flux (R275C/beta2Delta) -0.0395 | log fold change Tl+ flux (R275C/beta4) -0.0325 | log fold change Tl+ flux (R275C/Slo1WT/beta2) 0.0541
active: log fold change Tl+ flux (F380Y/beta2Delta) -0.103

COCc1cc(=O)[nH]c(SCC(=O)c2ccc(-c3ccccc3)cc2)n1
inactive: log fold change Tl+ flux (F380Y) 0.0542 | log fold change Tl+ flux (F380Y/beta1) 0.0105 | log fold change Tl+ flux (F380Y/beta2Delta) 0.0138 | log fold change Tl+ flux (F380Y/beta4) -0.000638 | log fold change Tl+ flux [1] 0.0335 | log fold change Tl+ flux (R275C) 0.0131 | log fold change Tl+ flux (R275C/beta1) -0.0427 | log fold change Tl+ flux (R275C/beta2Delta) 0.032 | log fold change Tl+ flux (R275C/beta4) 0.0252 | log fold change Tl+ flux (R275C/Slo1WT/beta2) -0.000518

CC(=O)OCC(=O)C1(O)C(C)CC2C3CCC4CC(=O)C=CC4(C)C3C(O)CC21C (stereo not given)
inactive: log fold change Tl+ flux (F380Y) 0.0723 | log fold change Tl+ flux (F380Y/beta1) -0.0034 | log fold change Tl+ flux (F380Y/beta2Delta) -0.017 | log fold change Tl+ flux (F380Y/beta4) 0.0362 | log fold change Tl+ flux [1] -0.00155 | log fold change Tl+ flux (R275C) 0.00844 | log fold change Tl+ flux (R275C/beta1) 0.0348 | log fold change Tl+ flux (R275C/beta2Delta) 0.0375 | log fold change Tl+ flux (R275C/beta4) 0.0527 | log fold change Tl+ flux (R275C/Slo1WT/beta2) 0.00132

NC(=NC(=O)c1cccs1)c1cccs1
inactive: log fold change Tl+ flux (F380Y) 0.00622 | log fold change Tl+ flux (F380Y/beta1) 0.0573 | log fold change Tl+ flux (F380Y/beta2Delta) 0.0445 | log fold change Tl+ flux (F380Y/beta4) 0.0177 | log fold change Tl+ flux [1] 0.0217 | log fold change Tl+ flux (R275C) 0.0451 | log fold change Tl+ flux (R275C/beta1) 0.0586 | log fold change Tl+ flux (R275C/beta2Delta) 0.0615 | log fold change Tl+ flux (R275C/beta4) 0.0555 | log fold change Tl+ flux (R275C/Slo1WT/beta2) 0.0314

O=C(CN1CCOCC1)Nc1ccccc1Sc1nccc(C(F)(F)F)n1
inactive: log fold change Tl+ flux (F380Y) 0.0122 | log fold change Tl+ flux (F380Y/beta1) -0.00692 | log fold change Tl+ flux (F380Y/beta2Delta) -0.0219 | log fold change Tl+ flux (F380Y/beta4) -0.00275 | log fold change Tl+ flux [1] 0.0522 | log fold change Tl+ flux (R275C) -0.0101 | log fold change Tl+ flux (R275C/beta1) -0.0285 | log fold change Tl+ flux (R275C/beta2Delta) -0.0136 | log fold change Tl+ flux (R275C/beta4) 0.0162 | log fold change Tl+ flux (R275C/Slo1WT/beta2) 0.0195

COC(=O)c1ccc(S(=O)(=O)NNc2ncnc3cc(C(C)(C)C)sc23)n1C
inactive: log fold change Tl+ flux (F380Y) 0.00239 | log fold change Tl+ flux (F380Y/beta1) 0.00797 | log fold change Tl+ flux (F380Y/beta2Delta) 0.0347 | log fold change Tl+ flux (F380Y/beta4) 0.0667 | log fold change Tl+ flux [1] 0.00885 | log fold change Tl+ flux (R275C) 0.0131 | log fold change Tl+ flux (R275C/beta1) -0.027 | log fold change Tl+ flux (R275C/beta2Delta) 0.00378 | log fold change Tl+ flux (R275C/beta4) -0.0156 | log fold change Tl+ flux (R275C/Slo1WT/beta2) 0.0399
